# High-throughput results deposited in PubChem by National Center for Advancing Translational Sciences (NCATS).
# A selection: hits, their analogues and other compounds. The true share with any hit is near 11%.
# Pf growth 48h = inhibits P. falciparum growth in the first generation, 48 h | P. falciparum luciferase growth in erythrocytes, 48 h | Potency, µM (highest dose often 28.7 µM), hits mostly inhibitors | 310,000 tested, 5.9% active | AID 504832
#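 A one-generation exposure of luciferase-tagged malaria parasites in RPMI 1640/Albumax erythrocyte culture, 37 C and 5% CO2. Inhibition is inferred from decreased luminescence after adding detection reagent.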
# HCV inh = blocks hepatitis C virus; 340,000 tested, 3.4% active; Potency, µM (doses to about 41.8 µM), usual class: inhibitors; Huh7.5.1 HCVcc-Cre infection, luciferase reporter, 44 h; AID 651820
#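 1,000 cells/well; 4 h culture; + compound; + HCVcc-Cre (~0.5 moi); 44 h; luciferase substrate, RT 15 min; read 15 sec.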
# AmpC inh detg = AmpC beta-lactamase inhibition with detergent present; 370,000 tested, 0.041% active; AID 485294; Potency, µM (doses to about 114 µM), most hits filed as inhibitors; AmpC hydrolysis of nitrocefin, absorbance 480 nm, 0.01% Triton; P00811; further: nearly all actives have a fitted effect of over 25% in size
# Target sequence (P00811 whole entry, looked up): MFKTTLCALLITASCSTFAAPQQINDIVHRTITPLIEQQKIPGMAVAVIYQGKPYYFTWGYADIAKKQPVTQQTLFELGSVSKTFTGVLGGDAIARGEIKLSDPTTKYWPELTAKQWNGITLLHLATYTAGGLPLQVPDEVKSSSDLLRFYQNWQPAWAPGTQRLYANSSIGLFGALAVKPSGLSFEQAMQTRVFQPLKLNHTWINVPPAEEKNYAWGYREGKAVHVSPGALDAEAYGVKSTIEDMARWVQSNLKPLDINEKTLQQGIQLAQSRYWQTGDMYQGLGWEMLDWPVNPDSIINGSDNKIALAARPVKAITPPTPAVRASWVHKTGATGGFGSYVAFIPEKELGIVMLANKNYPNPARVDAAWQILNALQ
#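 AmpC (5.3 nM in the dispensed reagent) in 20 mM phosphate pH 7.0 with 0.01% (detergent screen) or 0.0001% Triton X-100 was preincubated with compounds for 15 min at room temperature. Nitrocefin was then added from an 800 uM solution, and hydrolysis was followed at 480 nm.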
# AmpC no deterg = blocks E. coli AmpC beta-lactamase in detergent-free assay | P00811 | AmpC nitrocefin hydrolysis, absorbance 480 nm, 0.0001% Triton | Potency, µM (series often up to 57.1 µM), actives largely listed as inhibitors | 330,000 tested, 0.52% active | AID 485341; further: nearly all actives have a fitted effect of over 20% in size
#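 AmpC (5.3 nM in the dispensed reagent) in 20 mM phosphate pH 7.0 with 0.01% (detergent screen) or 0.0001% Triton X-100 was preincubated with compounds for 15 min at room temperature. Nitrocefin was then added from an 800 uM solution, and hydrolysis was followed at 480 nm.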
# Pf growth 96h = P. falciparum growth inhibition at 96 hour, primary screen for plastid delayed-death inhibitors; 320,000 tested, 6.9% active; P. falciparum luciferase reporter growth, 96 h; Potency, µM (doses to about 28.7 µM), most hits filed as inhibitors; AID 504834
#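 Readout is luminescence from an integrated firefly luciferase in P. falciparum. Red cells, 2% hematocrit and 0.05% parasitemia final, were cultured with compound through two parasite generations (96 hours) at 37 C, 5% CO2.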
# AMA1-RON2 inh = disrupts binding of P. falciparum AMA1 to RON2. AlphaScreen AMA1-biotinylated RON2 peptide binding. Potency, µM (top dose mostly 58.2 µM), most hits filed as inhibitors. 360,000 tested, 0.2% active; further: nearly all actives have a fitted effect of over 45% in size
#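 AMA1 (3D7) with his tag at 25 nM final met compounds first, then biotinylated RON2 peptide at 25 nM; detection used donor plus acceptor beads, 10 µg/mL apiece, read by AlphaScreen after 30 min at room temperature.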
# Hits are given with their value; n = inactive; u = inconclusive; x = no result shown; [ ] = dose if it differs, or a comment. The call rests on the fitted dose curve; in most records, active means well fitted curve in the direction sought with a large enough effect; inconclusive means small, poorly fitted or top-dose-only effect, or another doubt; inactive means no such curve, though single readings can be large; an effect the other way counts as inactive or inconclusive.
SMILES,Pf growth 48h,HCV inh,AmpC inh detg,AmpC no deterg,Pf growth 96h,AMA1-RON2 inh
CCOC(=O)c1ccc(NC(=O)c2cccc(S(=O)(=O)N3CCOCC3)c2)cc1,6.6µM,3.5µM,u,n,n,n
O=C1CC(c2ccco2)CC(O)=C1C=Nc1cc(Cl)ccc1O (configuration not stated),9.3µM,n,n,n,u,n
O=C(CNC(=O)C12CC3CC(CC(C3)C1)C2)N1CCN(S(=O)(=O)/C=C/c2ccccc2)CC1,u,n,n,n,9.3µM,n
CCn1ccc(=N)cc1,u,n,n,n,11.7µM,n
Clc1ccc(C2=NN(c3ccccc3)C(c3ccco3)C2)cc1 (configuration not stated),n,n,n,n,u,n
CCc1nc(SCc2cc(=O)c3cc(C)ccc3[nH]2)n[nH]1,x,x,n,x,x,x
COc1ccccc1CN1CC(C(=O)NCc2cnn(C)c2)CCC1=O (configuration not stated),n,n,n,n,6.6µM,n
CCNC(=O)Cc1ccc(S(=O)(=O)N2CCOCC2)s1,u,n,n,n,n,n
CN(C)CCNC=C(C(=O)Nc1ccc(Cl)cc1Cl)C(=O)Nc1ccc(Cl)cc1Cl,3.3µM,u,n,u,1.9µM,n
Cc1ccccc1NC(=O)CSc1cn(CC(=O)N(C(C)C)C(C)C)c2ccccc12,x,x,n,x,x,x
Cc1c(C#N)c(NC(=O)CCl)n(Cc2ccc(F)cc2)c1C,u,u,n,n,u,n
CCc1cc2c3c(c1)C1(C(=O)N3C(C)(C)CC2C)C(C#N)=C(N)N2C(=C1C#N)Nc1ccccc12 (configuration not stated),9.28µM,u,u,n,n,n
CCN(C(=O)Cn1nc(Cc2ccncc2)c2ccccc2c1=O)c1ccc(OC)cc1,x,x,n,x,x,x
Cc1ccc(CC(=O)Nc2ccc(C(=O)N3CCOCC3)cc2)cc1,n,n,n,n,n,n
CC(=O)Nc1sc2c(c1C(c1ccncc1)N1CCOCC1)CCCC2 (configuration not stated),4.65µM,n,n,n,8.28µM,n
COc1ccccc1NC(=O)CSc1ccc(-c2ccc(-n3ccnc3)cc2)nn1,12µM,u,n,n,u,n
CCOC(=O)C1CCCN(c2ccc(NC(=O)c3snc4c(=O)[nH]c(C)nc34)cc2)C1 (configuration not stated),u,n,n,n,0.93µM,n
COc1ccc(C2C(=O)N(C3CCCCCC3)CC(=O)N2Cc2ccccc2)cc1 (configuration not stated),x,x,n,x,x,x
COc1ccc(COCC(O)CN2CCN(S(=O)(=O)c3c(F)cccc3F)CC2)cc1OC (configuration not stated),x,35µM,x,x,x,n[11.6 µM]
Cc1c(C(=O)NCCC2=CCCCC2)oc2ccc(S(=O)(=O)N3CCOCC3)cc12,12µM,10µM,u,n,n,n
Cc1ccc(CNC(=O)c2cc(C)nc3c2c(C)nn3-c2ccc(C)cc2)cc1,x,x,n,x,x,x
Cc1ccc(-c2csc3ncnc(NCCN4CCOCC4)c23)cc1,13µM,u,u,n,10µM,n
Cc1cc(C(=O)Nc2cccc(-c3ccc(N4CCOCC4)nn3)c2)ccc1[N+](=O)[O-],u,10µM,u,u,10µM,n
CCOCCCNC(=O)c1cc2c(=O)[nH]c3ccccc3c2n1C,x,x,n,x,x,x
CNC(=O)c1c(NC(=O)c2ccc(S(=O)(=O)N3CCCC(C)C3)cc2)sc2c1CCC2 (configuration not stated),x,x,n,x,x,x
SMILES,Pf growth 48h,HCV inh,AmpC inh detg,AmpC no deterg,Pf growth 96h,AMA1-RON2 inh
CCc1ccccc1NS(=O)(=O)c1ccc2c(c1)NC(=O)CC(=O)N2,n,n,n,n,n,n
COC(=O)c1cc(S(=O)(=O)N2CCC(c3ccccc3)C2)c[nH]1 (configuration not stated),n,11.2µM,n,n,n,n
Cc1cccc(N2CCN(CCCNc3ncnc4onc(-c5ccc(F)cc5)c34)CC2C)c1 (configuration not stated),x,x,n,x,x,x
CCN1CCc2c(sc(NC(=O)c3ccc4ccccc4c3)c2C(N)=O)C1,12µM,x,n,n,u,x
Cc1cccc(OCC(=O)Nc2ccccc2OCc2cc(=O)n3ccccc3n2)c1,x,x,n,x,x,x
COCCCn1c(=S)[nH]c2c(sc3ccccc32)c1=O,n,n,n,n,10µM,n
COc1ccc(C(=O)NCCNc2ccccc2[N+](=O)[O-])cc1,n,n,n,n,n,n
COc1ccc(NC(=S)NC(NC(=O)c2cccc3ccccc23)C(Cl)(Cl)Cl)c([N+](=O)[O-])c1 (configuration not stated),x,10µM,n,n,1.5µM,n
Cc1ccc(C(=O)Nn2c(C)nc3ccccc3c2=O)cc1C,n,n,n,n,13µM,n
COc1ccc(NC(=S)NC(NC(=O)c2ccccc2Cl)C(Cl)(Cl)Cl)c([N+](=O)[O-])c1 (configuration not stated),x,u,n,n,3.7µM,n
CC(=O)c1cccc(NS(=O)(=O)c2ccc(N/C=C\C(=O)c3ccc(C)cc3)cc2)c1,u,u,n,n,u,n
COC(C(=O)NC1CCCCCCC1)c1ccccc1 (configuration not stated),n,n,n,n,3.3µM,n
Cc1ccc(C)c(OCc2cc(C(=O)NC3CCN(Cc4ccccc4)CC3)no2)c1,u,6.3µM,n,n,u,n
CC(C)(C)OC(=O)N(CCc1ccccc1)Cc1ccc(OCc2cccc(NC(=O)C3CCC3)c2)cc1,x,u,x,x,x,n
Cc1cc(C)c(S(=O)(=O)N2CCCCCC2)cc1Br,n,n,n,n,n,n
NC(=O)c1ccccc1OCC(=O)c1ccc(Cl)cc1,4.15µM,n,u,n,n,n
Cc1nn(C)c(C)c1S(=O)(=O)N1CCC(C(=O)NC2CCCCC2)CC1,n,n,n,n,9.3µM,n
Cc1cc2oc(C(=O)Nc3ccc(S(=O)(=O)N(C)Cc4ccccc4)cc3)cc(=O)c2cc1C,x,x,n,x,x,x
O=C(Nc1ccncc1)c1cc(S(=O)(=O)N2CCN(c3ccccc3)CC2)ccc1Cl,12µM,u,u,n,u,n
Cc1ccc(N=Nc2cc(C)ccc2O)c(C)c1,n,n,n,n,n,u
O=C(Nc1nc2n(n1)C(c1ccccc1)CC(c1ccc(Cl)cc1)N2)c1ccco1 (configuration not stated),13µM,n,u,n,u,n
CCCOc1ccc(C(=O)Nc2cc(S(=O)(=O)N3CCOCC3)ccc2N2CCOCC2)cc1,12µM,u,n,n,u,n
CCOc1ccccc1NC(=O)CCc1c(C)nc2cc(-c3ccccc3)nn2c1C,x,x,n,x,x,x
